Source: PubChem BioAssay
3T3 cytotox = NIH 3T3 cell cytotoxicity. Potency, µM (titrated, usually from 96.7 µM), inactives show at the top dose activity change, negative = cytotoxicity, most hits filed as inhibitors. NIH 3T3 viability, CellTiter-Glo ATP luminescence, 48-72 h. 4.3% of 94,000 active; note: potency is the fitted concentration of half-maximal effect; nearly all actives have a fitted effect of over 55% in size
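Viability of NIH 3T3 cells after 48 or 72 hr compound treatment at 37 °C was assessed by CellTiter-Glo, with luminescence imaged following a 10 min room-temperature step.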
IP6K1 inh = IP6K1 kinase inhibition; 0.81% of 140,000 active; AID 1645851; Q92551; activity change, % (series mostly up to about 58 µM); IP6K1 kinase, ADP-Glo luminescence, 2 h; stronger effect = lower value; in the data active = activity change below about -25%
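ADP-Glo luminescence measures ADP made by human IP6K1 during a 2 h RT reaction with ATP/IP6 (mix at 1.3 mM/130 uM); top library doses 57.5 and 19.1 uM final.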
HEK293 viab = cell viability loss counter-screen; HEK-293-SNCA-luc viability, GF-AFC fluorescence, 24 h; Potency, µM (series often up to 57.1 µM), inactives show at the highest dose activity change, negative = cytotoxicity, usual class: cytotoxic; 0.12% of 150,000 active;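 note: potency is the fitted concentration of half-maximal effect; 0% = DMSO-treated cells and -100% = medium-only wells without cells; nearly all actives have a fitted effect of over 30% in size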
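HEK-293-SNCA-luc cells (1500/well) plated 24 h, then exposed 24 h to a dilution series; GF-AFC added 30 min at 37C, fluorescence 405/540 nm; normalised to medium-only and DMSO wells, Hill fit.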
SNCA expr inh = reduces expression of the alpha-synuclein gene | 0.17% of 140,000 active | Potency, µM (titrated, usually from 57.2 µM), without a hit: at the top dose activity change, negative = inhibition, actives largely listed as inhibitors | HEK-293 SNCA-luciferase knock-in, luminescence, 24 h | AID 1671194;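 note: potency is the fitted concentration of half-maximal effect; plate controls were DMSO cells for no effect and cell-free wells for full effect; nearly all actives have a fitted effect of over 45% in size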
HEK293 tox = cytotoxic compounds in HEK 293 cells. 6.6% of 94,000 active. HEK 293 viability, ATP luminescence (CellTiter-Glo), 48-72 h. Potency, µM (top dose mostly 115 µM), for the others: top-dose activity change, negative = cytotoxicity, hits mostly inhibitors; note: potency is the fitted concentration of half-maximal effect; nearly all actives have a fitted effect of over 60% in size
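Cells seeded first (HEK 293, 250 cells/well), then compound added by pintool. Incubation ran 48 or 72 hr at 37 degree Celsius. CellTiter-Glo was added and luminescence imaged after 10 min at room temperature.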
FLuc inh = blocks purified firefly luciferase enzyme activity | P08659 | Potency, µM (series often up to 115 µM), actives largely listed as inhibitors | purified P. pyralis luciferase, luminescence, biochemical | 2.5% of 76,000 active; note: potency is the fitted concentration of half-maximal effect; nearly all actives have a fitted effect of over 65% in size
Target sequence (P08659 whole entry, looked up): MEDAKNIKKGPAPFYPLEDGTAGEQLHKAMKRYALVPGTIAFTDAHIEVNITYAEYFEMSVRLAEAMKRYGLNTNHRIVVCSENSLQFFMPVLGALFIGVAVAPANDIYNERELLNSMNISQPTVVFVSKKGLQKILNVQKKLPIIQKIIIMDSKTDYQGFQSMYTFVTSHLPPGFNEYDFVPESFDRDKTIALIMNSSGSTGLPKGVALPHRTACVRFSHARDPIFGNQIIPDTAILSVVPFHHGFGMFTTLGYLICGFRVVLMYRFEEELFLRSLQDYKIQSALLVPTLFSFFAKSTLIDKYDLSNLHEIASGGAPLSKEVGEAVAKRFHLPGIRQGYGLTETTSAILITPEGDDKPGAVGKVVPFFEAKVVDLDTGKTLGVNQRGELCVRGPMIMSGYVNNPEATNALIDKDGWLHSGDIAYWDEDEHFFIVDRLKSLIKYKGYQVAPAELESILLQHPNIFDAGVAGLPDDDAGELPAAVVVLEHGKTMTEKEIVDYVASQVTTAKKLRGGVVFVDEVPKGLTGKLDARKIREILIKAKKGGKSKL
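FLuc 10nM, D-luciferin 10uM, ATP 10uM, Mg acetate 10mM, Tris acetate pH 7.5, Tween/BSA; cpd qHTS; enzyme added last; CCD luminescence.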
An asterisk follows results filed as active; i = inactive; ? = inconclusive; · = no result shown; [ ] = remark or other dose. Rows were chosen to be rich in hits. Some 7.3% of all compounds tested hit in one or more screens of this group. Unless noted, calls come from the whole dose curve; as a rule, active = well fitted curve in the direction sought with a large enough effect; inconclusive = small, poorly fitted or top-dose-only effect, or another doubt; inactive = no such curve, though single readings can be large; an effect the other way counts as inactive or inconclusive. Unless noted, % is set by controls: 0 for no effect and ±100 for the full control effect.

SMILES	3T3 cytotox	IP6K1 inh	HEK293 viab	SNCA expr inh	HEK293 tox	FLuc inh
O=C(NC[C@H]1C[C@@H]2CCN1C[C@@H]2CN1CCC(Cc2ccccc2)CC1)c1ccccc1	25µM*	-6	?	-29%[87.6 µM]	25µM*	i
O=C(NC[C@H]1C[C@@H]2CCN1C[C@@H]2CN1CCN(c2ccc(F)cc2)CC1)Nc1ccccc1	-23%	-6	2%	8%	?	i
COc1cc2c(cc1OCc1ccccc1)NC(=O)C21CCN(Cc2c(C)noc2C)CC1	?	-17	-22%	31%	25µM*	?
CCOC(=O)[C@H]1CN(C(=O)OCc2ccccc2)[C@]2(C)C(=O)N(C)c3ccccc3[C@H]12	-20%[46.1 µM]	-13	-6%[23.9 µM]	-5%[25.6 µM]	?	·
COc1cccc([C@H]2CN(C(=O)OCC(C)C)[C@@H]3C4CCN(CC4)[C@H]23)c1	-26%	-7	-2%	0%	?	i
COc1ccc(-c2cc([C@H]3CN4CC[C@H]3C[C@@H]4CNC(=O)COc3ccccc3)n(C)n2)cc1	?	2	-5%	-10%	?	i
O=C(NC[C@H]1C[C@@H]2CCN1C[C@@H]2CN1CCN(c2ccc(F)cc2)CC1)Nc1ccsc1	?	-3	4%	-13%	79µM*	i
CCOC(=O)[C@H]1CN(C(=O)OCc2ccccc2)[C@]2(C)C(=O)N(CC3CC3)c3ccccc3[C@H]12	?	-1	0%[23.9 µM]	-26%[25.6 µM]	35µM*	·
COc1ccc(OC)c(S(=O)(=O)N2[C@H]3CC[C@@H]2c2cnc(-c4ccccc4)nc2C3)c1	-19%	-1	-6%	-23%	?	i
CN1CCc2cc3c(cc2C1C1OC(=O)c2c1ccc1c2OCO1)OCO3 (centres undefined)	·	1	9%	·	·	·
CC[C@H]1CN2CC[C@H]1C[C@@H]2CN(Cc1ccc(SC)cc1)Cc1ccc(SC)cc1	10µM*	20	?	?	7.1µM*	i
COc1cc2c(cc1OC1CCCC1)NC(=O)C21CCN(Cc2nccs2)CC1	?	-20	-4%[87.6 µM]	-14%[87.6 µM]	100µM*	i
Cn1nc(-c2ccc(F)cc2)cc1[C@H]1CN2CC[C@H]1C[C@@H]2CNC(=O)NCc1ccccc1	?	-4	-7%	-21%	25µM*	i
CN(C[C@H]1CN2CC[C@H]1C[C@@H]2CNC(=S)NCc1ccco1)c1ccccc1	28µM*	-4	-19%[87.6 µM]	?	40µM*	i
COCC(=O)NC[C@H]1C[C@@H]2CCN1C[C@@H]2c1cc(-c2ccc3ccccc3c2)nn1C	35µM*	3	-10%[87.6 µM]	3%[87.6 µM]	50µM*	?
C=C[C@H]1CN2CC[C@H]1C[C@@H]2CNC(=O)Nc1ccc(Oc2ccccc2)cc1	?	0	4%[87.6 µM]	13%[87.6 µM]	100µM*	i
C#C[C@H]1CN2CC[C@H]1C[C@@H]2CNC(=O)Nc1cccc(SC)c1	?	6	0%[87.6 µM]	8%[87.6 µM]	-30%[172 µM]	i
CCCNC(=O)OC[C@H]1C[C@@H]2CCN1C[C@@H]2c1cc(-c2ccc(F)cc2)nc(C)n1	?	5	4%[87.6 µM]	-29%[87.6 µM]	?	i
C#C[C@H]1CN2CC[C@H]1C[C@@H]2CNC(=O)c1ccc(-c2ccccc2)cc1	112µM*	12	-1%[87.6 µM]	7%[87.6 µM]	89µM*	i
COc1cc2c(cc1OC1CCCC1)NC(=O)C21CCN(Cc2ccccc2O)CC1	22µM*	-21	-26%[87.6 µM]	?	40µM*	i
CCOC(=O)[C@H]1CN(C(=O)/C=C/c2ccccc2)[C@]2(C)C(=O)N(C)c3ccccc3[C@H]12	-20%[46.1 µM]	8	-15%[23.9 µM]	-6%[25.6 µM]	?	·
CC(C)(C)CC(=O)N1C[C@@H]2C[C@H](C1)c1ccc(NC(=O)c3ccco3)c(=O)n1C2	5%[174 µM]	9	-6%[87.6 µM]	37%[87.6 µM]	-1%[172 µM]	i
Cn1nc(-c2cccs2)cc1[C@H]1CN2CC[C@H]1C[C@@H]2COC(=O)Nc1ccccc1	35µM*	-4	?	?	45µM*	i
CC[C@H]1CN2CC[C@H]1C[C@@H]2CNC(=O)c1ccc2ccccc2c1	?	-7	-2%[87.6 µM]	2%[87.6 µM]	?	i
CCCCc1cn(C[C@H]2CC3CCN2C[C@@H]3C(=O)NCc2ccc3c(c2)OCO3)nn1 (some centres undefined)	-9%[174 µM]	21	-8%[87.6 µM]	-20%[87.6 µM]	-2%[172 µM]	i
SMILES	3T3 cytotox	IP6K1 inh	HEK293 viab	SNCA expr inh	HEK293 tox	FLuc inh
CNc1ccc2oc(C[C@H]3O[C@@]4(CC[C@H]3C)O[C@H](C(C)C(=O)c3ccc[nH]3)[C@H](C)C[C@H]4C)nc2c1C(=O)O (some centres undefined)	·	7	9.5µM*	·	·	·
Cn1nc(C2CCCCC2)cc1[C@H]1CN2CC[C@H]1C[C@@H]2CNC(=O)COc1ccccc1	?	-2	-4%	-5%	45µM*	i
COc1cncc(-c2cc3c(cc2OC)C2(CCN(C(C)=O)CC2)C(=O)N3)c1	32µM*	-19	9%[87.6 µM]	19%[87.6 µM]	-15%[172 µM]	i
O=C1N(c2ccccn2)C[C@H]2CN(Cc3ccc(F)cc3)CCN12	-30%[138 µM]	3	-3%[87.6 µM]	6%[87.6 µM]	-26%[172 µM]	25µM*
O=C(NC1CCCCC1)OC[C@H]1C[C@@H]2CCN1C[C@@H]2c1cc(C2CCCC2)nc(-c2ccncc2)n1	?	10	-19%	-26%	?	i
O=C1Nc2ccccc2CC12CN(CC1CC1)C2	-3%[174 µM]	3	1%[87.6 µM]	?	i	·
COc1ccc(CNC[C@H]2C[C@@H]3CCN2C[C@@H]3c2cc(-c3ccc(F)cc3)nn2C)cc1	89µM*	-2	-1%[87.6 µM]	-28%[87.6 µM]	45µM*	i
COc1cc(NC(=O)OC[C@H]2C[C@@H]3CCN2C[C@@H]3c2cc(-c3ccc(N(C)C)cc3)nc(C)n2)cc(OC)c1	7.9µM*	-11	?	?	5.6µM*	?
COc1ccc(NC(=O)OC[C@H]2C[C@@H]3CCN2C[C@@H]3c2cc(-c3ccc(N(C)C)cc3)nc(C)n2)cc1	16µM*	12	?	?	18µM*	i
O=[S+]1([O-])NC2(CCN(Cc3cccs3)C2)COc2ccncc21 (centres undefined)	-15%	4	4%	14%	-14%	·
COc1cc2c(cc1OCc1ccccc1)N([S+](=O)([O-])c1ccc3c(c1)CCO3)CC21CCN(C)CC1	?	-3	6%	5%	?	i
C=C1[C@@H](C)[C@H]2[C@H](Cc3ccccc3)NC(=O)[C@]23OC(=O)/C=C/C(=O)CCC[C@@H](C)C/C=C/[C@H]3[C@@H]1O	·	-11	12µM*	·	·	·
